One assay deals with Staphylococcus aureus. As to conditions: Concentration 20 uM; ASSAY_TEST Inhibition of Bacterial Growth; detection method Absorption (OD600); MEDIA CAMHB; plate type 384well; NBS; CORNING #3640; time 18 hr.
The test system of another assay is Escherichia coli. The conditions noted are these: Concentration 20 uM; ASSAY_TEST Inhibition of Bacterial Growth; detection method Absorption (OD600); MEDIA CAMHB; plate type 384well; NBS; CORNING #3640; time 18 hr.

As usually defined, the Inhibition is the drop in the measured response relative to a control, in per cent.

Structures are written as SMILES. Potency and affinity values are given separately.

`Cc1ccc(-c2nc(CN(Cc3ccccn3)C(C)C)cs2)o1`: the values for the Inhibition in the assay on Staphylococcus aureus and with Escherichia coli were 63.05% and 8.22%, respectively.
As to `c1ccc(Oc2ccc(-c3cc(N4CCOCC4)[nH]n3)cc2)cc1`, the Inhibition was 17.8% in the assay with Staphylococcus aureus and 4.28% in the assay on Escherichia coli.
The corresponding values for `COc1ccc(CCN2CCC(NCc3cccc(N(C)C)c3)CC2)cc1` are 16.93% and 1.75%.
The corresponding values for `O=C(c1ccc(F)cc1)N(CCNc1ccccc1)c1ccccc1` are 14.62% and 8.4%.
The corresponding values for `Clc1ccc(Cl)c(CO[C@H]2CCCC[C@@H]2n2ccnc2)c1` are 22.53% and 7.4%.
As to `COc1ccc(Oc2ccc([C@@H](C)N(C)c3ncc4c(N)nc(N)nc4n3)cc2)cc1`, the Inhibition with Staphylococcus aureus is listed as 53.21%; with Escherichia coli, 13.92%.
The corresponding values for `CN1CCN(c2cc(-c3ccc(F)cc3)nc(-c3ccncc3)n2)CC1` are 17.93% and -5.05%.
The corresponding values for `Clc1cccc(CO[C@H]2CCc3ccccc3[C@@H]2n2ccnn2)c1` are -0.96% and 7.53%.
In the same order, the values of `CC(C(=O)Nc1ccc2oc(-c3ccncc3)nc2c1)c1ccccc1` (stereo not drawn) are 33.61% and 6.76%.
In the case of `Cc1nc(-c2cccc(NCc3ccccc3)c2)[nH]c1C`, the Inhibition in the assay with Staphylococcus aureus was 19.75%; with Escherichia coli it was 6.38%.
In the same order, the values of `FC(F)(F)c1nnc2ccc(Cl)nn12` are 14.72% and 1.56%.
In the case of `CC(=O)N(CCN(C(=O)c1ccc(F)cc1)c1ccccc1)c1ccccc1`, the Inhibition in the assay on Staphylococcus aureus is listed as 12.64%; in the assay with Escherichia coli, 5.32%.
In the same order, the values of `CC(C(=O)N1CCCC1)N1CCN(S(=O)(=O)c2ccc(C(C)(C)C)cc2)CC1` (stereo not drawn) are 8.1% and -2.16%.
As to `C[C@H](C(N)=O)N1CCCC[C@@H]1c1ccc(OCc2cccc(F)c2)cc1`, the results for the Inhibition in the assay on Staphylococcus aureus and in the assay with Escherichia coli were 12.73% and 2.14%, respectively.
In the same order, the values of `Cc1ccc(NC(=O)CC2COc3ccccc3O2)cc1Cl` (stereo not drawn) are 15.28% and 6.03%.
The corresponding values for `CN1CCCN(C(c2ccccc2)c2ccc(Cl)cc2)CC1` (stereo not drawn) [HOMOCHLORCYCLIZINE] are 14.31% and 4.77%.
In the same order, the values of `NS(=O)(=O)c1cccc(-c2ccc3ncc(N4CCOCC4)nc3c2)c1` are 16.94% and 14.17%.
As to `CS(=O)(=O)c1ccccc1C(=O)N(Cc1ccccc1)c1ccccc1`, the Inhibition is 14.37% in the assay on Staphylococcus aureus and 5.13% in the assay on Escherichia coli.
Consider `CC(Oc1cccc(Cl)c1)C(=O)Nc1ccc2oc(-c3ccncc3)nc2c1` (stereo not drawn), for which the Inhibition turned out to be 60.53% in the assay with Staphylococcus aureus and 7.3% in the assay on Escherichia coli.
In the same order, the values of `CC1CCCN(C(=O)C(C)Nc2cc(Cl)ccc2N2CCOCC2)C1` (stereo not drawn) are 20.88% and 9.44%.
The corresponding values for `CN(C)CCNC(=O)N1CCCN(c2ncnc3cc(-c4ccccc4)sc23)CC1` are 13.78% and 3.44%.
In the same order, the values of `Cc1cc(C)n(-c2ccc(NC(=O)C3CCN(Cc4cnc(C)s4)CC3)cc2)n1` are 16.08% and 3.68%.
Consider `CN1CCN(c2nccc3[nH]c(-c4cccc(F)c4)cc23)CC1`, for which the Inhibition is 12.79% in the assay with Staphylococcus aureus and 3.68% in the assay on Escherichia coli.
For the compound `COc1ccc(-c2cnc3ccc(N4CCCC4)nn23)cc1OC`, the Inhibition in the assay on Staphylococcus aureus turned out to be 12.67%; in the assay with Escherichia coli it was 7.3%.
Turning to `OCc1ccc(-c2cncc(Nc3cccc(Cl)c3)c2)cc1`, the Inhibition in the assay on Staphylococcus aureus came out at 14.66%; in the assay on Escherichia coli, 10.9%.
In the same order, the values of `COc1ccc(C(=N)N)cc1-c1cn(-c2ccc(C(=N)N)cc2)nn1.Cl.Cl` are 4.09% and 2.37%.
In the same order, the values of `COc1cc2ncnc(NC3CCN(Cc4ccccc4)CC3)c2cc1OC` are 7.78% and -0.93%.
The corresponding values for `Cc1nnc(NCc2cccc(Cl)c2)c2ccccc12` are 21.63% and 9.19%.
With `Cc1cnc(N2CCN[C@@H](Cc3ccccc3)C2)nc1Oc1ccc(-n2ccnc2)cc1.Cl`, the Inhibition with Staphylococcus aureus is recorded as 11.48%; in the assay with Escherichia coli, -1.63%.
Turning to `O=C(OCc1ccccc1)N1CCC(c2cc(-c3ccncc3)c(-c3ccc(F)cc3)[nH]2)CC1`, the values for the Inhibition in the assay on Staphylococcus aureus and with Escherichia coli were 3.21% and 4.05%, respectively.
Regarding `Cc1cc(Nc2ccncc2)n2nc(C)c(-c3ccccc3Cl)c2n1`, the figures for the Inhibition in the assay with Staphylococcus aureus and in the assay on Escherichia coli were 12.68% and 7.54%, respectively.
Take `COc1cncc(-c2cncc(N3CCN(c4ccncc4)CC3)n2)c1`: the figures for the Inhibition in the assay on Staphylococcus aureus and in the assay with Escherichia coli were 18.85% and 13.61%, respectively.
In the same order, the values of `Cc1cccc(-c2nc(Nc3ccncn3)c3sccc3n2)n1` are 21.43% and 8.12%.
The corresponding values for `CNC(=O)c1cc(S(=O)(=O)N2CCN(c3ccccn3)CC2)cs1` are 7.99% and -1.66%.
In the same order, the values of `C[C@H](c1ccc2c(c1)CCCC2)N(C)c1ncc2c(N)nc(N)nc2n1` are 64.04% and 11.2%.
For `COc1ccccc1C(C)NCC(=O)Nc1cc(C(F)(F)F)ccc1Cl` (stereo not drawn), the Inhibition in the assay on Staphylococcus aureus came to 10.99%; with Escherichia coli, 8.42%.
In the same order, the values of `O=C(Cn1ccnc1[N+](=O)[O-])NCc1ccccc1` [BENZNIDAZOLE] are 21.81% and 9.92%.
Consider `CNc1nnc(Sc2cnn(-c3ccccc3)c(=O)c2Cl)s1`, for which the Inhibition with Staphylococcus aureus was 17.43%; in the assay with Escherichia coli, -7.26%.
In the same order, the values of `O=C(NCCc1ccccc1)c1cc(-c2cccnc2)cnc1NCC1CC1` are 6.31% and 1.84%.
In the same order, the values of `Cc1c[nH]c(CCNC(=O)c2cc(-c3ccc(Cl)cc3)cs2)n1` are 25.33% and 10.78%.
The corresponding values for `Cc1ccc(NC(=O)c2cc(S(=O)(=O)NC(C)(C)C)ccc2C)nc1` are 21% and 8.11%.
Regarding `O=C(Nc1cnc2ccccc2c1)c1cccc(-n2cnnn2)c1`, the Inhibition in the assay with Staphylococcus aureus is 5.61%; with Escherichia coli, -2.29%.
In the same order, the values of `OC[C@H]1O[C@@H](n2c3ccc(Cl)cc3c3c(-c4cc5ccccc5o4)ncnc32)C(O)[C@H]1O` (stereo partly drawn) are 9.2% and 8.79%.
The corresponding values for `CC(C)(C(=O)Nc1ccc(F)cc1)n1cc(-c2ccccc2F)cn1` are 21.36% and 9.99%.
In the same order, the values of `O=C(C(Cc1c[nH]c2ccccc12)NS(=O)(=O)c1ccc(Cl)cc1)N1CCCCC1` (stereo not drawn) are 2.32% and 4.17%.
On to `CS(=O)(=O)c1ccc(C(=O)N(CC2CCCO2)c2nc3ccccc3s2)cc1[N+](=O)[O-]` (stereo not drawn), for which the Inhibition worked out at 17.15% with Staphylococcus aureus and 7.54% in the assay with Escherichia coli.
The corresponding values for `CCC(C)NC(=O)c1ccc(NC(=O)C2(c3ccccc3)CCCC2)cc1` (stereo not drawn) are 13.32% and -4.39%.
In the same order, the values of `Cc1ccc(C(=O)Nc2ccc(S(=O)(=O)O)c3cc(S(=O)(=O)O)cc(S(=O)(=O)O)c23)cc1NC(=O)c1cccc(NC(=O)Nc2cccc(C(=O)Nc3cc(C(=O)Nc4ccc(S(=O)(=O)O)c5cc(S(=O)(=O)O)cc(S(=O)(=O)O)c45)ccc3C)c2)c1` [SURAMIN] are 23.13% and 7.96%.
Consider `CCOc1ccccc1NC(C)C(=O)Nc1cc(C(F)(F)F)ccc1N1CCOCC1` (stereo not drawn), for which the Inhibition with Staphylococcus aureus came out at 15.12%; with Escherichia coli it was 7.27%.
The corresponding values for `COc1ccc(Nc2ccccc2NC(=O)c2ccc(O)nc2)cc1` are 8.88% and -4.3%.
In the same order, the values of `COC(=O)c1ccc(F)cc1NS(=O)(=O)c1cccc(-c2cnn(Cc3ccccc3)c2)c1` are 11.02% and 13.23%.
In the case of `Cc1ccccc1C(=O)N1N=C(Nc2ccccc2)SC1(C)C`, the results for the Inhibition with Staphylococcus aureus and in the assay on Escherichia coli were 8.67% and 8.51%, respectively.
With `Cc1cc(C)c2cc(C(=O)NC3CCCCCCC3)[nH]c2c1`, the values for the Inhibition in the assay with Staphylococcus aureus and with Escherichia coli were 16.44% and 7.15%, respectively.
The corresponding values for `CCNC(=O)C(C)Nc1nc(-c2cccnc2)nc2sc(C)c(C)c12` (stereo not drawn) are 4.74% and 10.74%.
The corresponding values for `Cl.c1ccc(C[C@@H]2CN(c3nccc(Oc4ccc(-n5ccnc5)cc4)n3)CCN2)cc1` are 21.29% and 8.76%.
In the same order, the values of `FC(F)(F)c1cccc(-c2nc3c(NCc4ccncc4)nccc3[nH]2)c1` are 9.41% and 5.83%.
For `CCS(=O)(=O)N(Cc1ccco1)Cc1cc2ccc(C)cc2nc1O`, the values for the Inhibition in the assay on Staphylococcus aureus and in the assay on Escherichia coli were 9.79% and -2.16%, respectively.
In the same order, the values of `COC(=O)C1=C(C)NC(C)=C(C(=O)OC(C)C)C1c1cccc2nonc12` (stereo not drawn) [ISRADIPINE] are 3.78% and -1.04%.
Turning to `CC1=NN(c2nc3ccccc3s2)C(=O)C1Cc1cccc2ccccc12` (stereo not drawn), the Inhibition with Staphylococcus aureus was determined as 69.16%; with Escherichia coli, 0.69%.
For `O=C(NCCc1c[nH]c2ccccc12)c1cc2ccccc2oc1=O`, the Inhibition in the assay on Staphylococcus aureus turned out to be 13.99%; in the assay on Escherichia coli, 9.41%.
In the same order, the values of `O=C(C1CCN(c2nnnn2-c2ccccc2)CC1)N1CCc2ccccc2C1` are 18.44% and 5.61%.
Consider `CCn1cnc2c(Nc3cc(F)cc(F)c3)nc(C#N)nc21`, for which the Inhibition was 36.21% in the assay with Staphylococcus aureus and 12.2% with Escherichia coli.
The corresponding values for `O=C(C1CCN(c2cc(-n3cccc3)ncn2)CC1)N1CCc2ccccc2C1` are 7.19% and 12.02%.
The corresponding values for `CCOc1ccc2cc(-c3nn(C(C)(C)C)c(N)c3C(N)=O)cnc2c1.Cl` are 14.66% and 7.93%.
The corresponding values for `CN(C(=O)c1cc2c(-c3cncnc3)cccc2[nH]1)c1ccccc1` are 12.46% and 10.65%.
Consider `C[C@H](C(N)=O)N1CCCC[C@H]1c1ccc(OCc2cccc(F)c2)cc1`, for which the Inhibition came out at 21.57% in the assay on Staphylococcus aureus and 11.68% with Escherichia coli.
As to `COc1ccc(C2=NCCN2)cc1-c1cn(-c2cccc(C3=NCCN3)c2)nn1.O=C(O)C(F)(F)F.O=C(O)C(F)(F)F`, the results for the Inhibition with Staphylococcus aureus and in the assay on Escherichia coli were 20.97% and 10.7%, respectively.
In the same order, the values of `CC(=O)O.CC(=O)O.Nc1ncnc2c1ncn2[C@@H]1O[C@H](COS(=O)(=O)NC(=O)c2ccccc2O)[C@@H](O)[C@H]1O` are 15.68% and 5.07%.
In the same order, the values of `CS(=O)(=O)N1CCC(Cn2nc(Cc3cccc4ccccc34)c3c(N)ncnc32)CC1` are 11.53% and 3.3%.
The corresponding values for `O=C(Nc1ccnc(-c2cccnc2)n1)c1cc(C(F)(F)F)cc(C(F)(F)F)c1` are 15.63% and 6.19%.
In the case of `N#Cc1nc(-c2ccccc2)oc1S(=O)(=O)c1ccc(Cl)cc1`, the Inhibition in the assay with Staphylococcus aureus stood at 8.62%; with Escherichia coli it was 6.48%.
The corresponding values for `CC(C)(C)n1nc(Cc2ccc(F)c(Cl)c2)c2c(N)ncnc21` are 12.68% and 11.38%.
As for `O=C(NCc1ccoc1)N1CCN(Cc2ccc3c(c2)OCO3)CC1`, the Inhibition came out at 17.61% with Staphylococcus aureus and 3.25% in the assay on Escherichia coli.
For the compound `COc1ccc(-c2cncc3ccc(C(=O)NCCCn4ccnc4)nc23)cc1`, the Inhibition with Staphylococcus aureus came out at 13.71%; in the assay with Escherichia coli, 12.75%.
